Measurements from ChEMBL document CHEMBL3988442, “University of Dundee, Small-Polar-MMV Screening Library” (2021).
For some of these results: Measured potencies and affinities stand elsewhere.

Columns and labels:
Parameters in all cases: scale not given: direction of the effect not stated beside the values
[1] = target: Protein translocase subunit SecA (Escherichia coli (strain K12)) (UniProt P10408); assay: Assay to Identify E. coli SecA ATPase Inhibitors; format: functional; settings: 30 µM
[2] = target: T1, Ubiquitin-activating enzyme e1, putative (Leishmania donovani (strain BPK282A1)) (UniProt E9BSI1); assay: Leishmania donovani Ubiquitin Activating Enzyme (LdE1); format: functional; settings: 30 µM
T1 sequence (whole entry): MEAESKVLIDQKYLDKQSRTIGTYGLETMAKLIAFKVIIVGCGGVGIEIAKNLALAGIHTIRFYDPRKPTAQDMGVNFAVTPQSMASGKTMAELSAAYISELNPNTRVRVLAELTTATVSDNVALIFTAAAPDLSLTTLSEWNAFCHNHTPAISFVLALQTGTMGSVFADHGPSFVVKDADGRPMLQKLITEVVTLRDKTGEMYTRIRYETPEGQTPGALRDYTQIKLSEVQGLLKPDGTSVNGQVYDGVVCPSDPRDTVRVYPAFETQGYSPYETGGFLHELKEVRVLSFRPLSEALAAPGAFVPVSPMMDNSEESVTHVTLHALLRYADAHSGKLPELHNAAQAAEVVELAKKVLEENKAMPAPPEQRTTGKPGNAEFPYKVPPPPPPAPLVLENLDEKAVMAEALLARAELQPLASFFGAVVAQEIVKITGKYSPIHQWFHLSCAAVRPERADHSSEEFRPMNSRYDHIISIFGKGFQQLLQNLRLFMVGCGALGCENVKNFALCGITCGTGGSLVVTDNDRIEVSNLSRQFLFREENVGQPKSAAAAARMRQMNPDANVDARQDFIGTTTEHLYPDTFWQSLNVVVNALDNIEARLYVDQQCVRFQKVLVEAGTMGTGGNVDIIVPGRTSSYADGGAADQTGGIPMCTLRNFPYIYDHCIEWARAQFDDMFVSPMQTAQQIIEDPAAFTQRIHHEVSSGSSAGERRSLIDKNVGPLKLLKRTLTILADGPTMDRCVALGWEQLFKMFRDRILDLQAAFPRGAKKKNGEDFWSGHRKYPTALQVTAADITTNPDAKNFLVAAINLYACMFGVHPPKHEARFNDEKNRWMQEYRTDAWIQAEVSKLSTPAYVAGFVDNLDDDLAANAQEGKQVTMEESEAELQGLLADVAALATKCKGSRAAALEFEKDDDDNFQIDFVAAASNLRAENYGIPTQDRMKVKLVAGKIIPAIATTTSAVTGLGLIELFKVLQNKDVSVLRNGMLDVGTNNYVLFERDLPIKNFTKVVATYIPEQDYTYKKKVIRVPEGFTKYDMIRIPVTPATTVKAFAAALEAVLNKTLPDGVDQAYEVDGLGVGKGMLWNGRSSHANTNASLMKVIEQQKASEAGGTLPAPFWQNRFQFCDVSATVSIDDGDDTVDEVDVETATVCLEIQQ

[3] = target: Sialic acid-binding Ig-like lectin 9 (Homo sapiens) (UniProt Q9Y336); assay: Hs-Siglec9 ALPHAscreen SOP 20170721; settings: 10 µM
Chain of Sialic acid-binding Ig-like lectin 9 (Homo sapiens) (Q9Y336 whole entry): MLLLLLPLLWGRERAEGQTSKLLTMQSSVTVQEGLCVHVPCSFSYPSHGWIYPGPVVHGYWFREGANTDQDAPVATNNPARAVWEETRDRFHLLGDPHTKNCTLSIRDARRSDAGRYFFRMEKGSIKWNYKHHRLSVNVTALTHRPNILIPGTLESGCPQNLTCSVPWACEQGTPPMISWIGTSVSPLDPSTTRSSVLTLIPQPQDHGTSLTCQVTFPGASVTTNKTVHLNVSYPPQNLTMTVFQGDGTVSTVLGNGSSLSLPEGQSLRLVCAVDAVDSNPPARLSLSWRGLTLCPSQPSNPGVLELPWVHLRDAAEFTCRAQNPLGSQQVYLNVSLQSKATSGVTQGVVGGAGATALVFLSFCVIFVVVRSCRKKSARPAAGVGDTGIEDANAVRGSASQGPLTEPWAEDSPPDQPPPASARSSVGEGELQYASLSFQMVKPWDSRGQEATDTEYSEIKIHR

Trypanosoma cruzi = assay: Trypanosoma cruzi phosphomannomutase and mannose-1-phosphate guanylyltransferase assay; format: functional; settings: 10 µM
[4] = target: T2, Arginase-2, mitochondrial (Homo sapiens) (UniProt P78540); assay: in vitro enzyme assay to detect the production of urea directly proportional to the activity of Arginase II; format: functional; settings: 33.3 µM; also: in the data most compounds retested in dose-response had high values
T2 sequence (whole entry): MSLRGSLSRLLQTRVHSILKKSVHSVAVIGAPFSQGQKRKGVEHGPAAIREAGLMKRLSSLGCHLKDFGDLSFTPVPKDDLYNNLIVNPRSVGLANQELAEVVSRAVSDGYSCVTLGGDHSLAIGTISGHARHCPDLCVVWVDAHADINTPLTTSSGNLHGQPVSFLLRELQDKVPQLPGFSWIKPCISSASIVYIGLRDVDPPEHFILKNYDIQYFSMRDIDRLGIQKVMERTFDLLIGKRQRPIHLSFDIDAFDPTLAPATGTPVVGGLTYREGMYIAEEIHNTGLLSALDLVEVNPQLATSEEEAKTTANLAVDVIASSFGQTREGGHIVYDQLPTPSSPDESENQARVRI

[5] = target: T3, Proteasome subunit beta (Trypanosoma cruzi) (UniProt O96673); assay: Trypanosoma cruzi proteasome chymotrypsin-like activity (TcProtChymo) assay.; also: in the data most compounds retested in dose-response had high values; format: functional; settings: 9.37 µM
T3 sequence (whole entry): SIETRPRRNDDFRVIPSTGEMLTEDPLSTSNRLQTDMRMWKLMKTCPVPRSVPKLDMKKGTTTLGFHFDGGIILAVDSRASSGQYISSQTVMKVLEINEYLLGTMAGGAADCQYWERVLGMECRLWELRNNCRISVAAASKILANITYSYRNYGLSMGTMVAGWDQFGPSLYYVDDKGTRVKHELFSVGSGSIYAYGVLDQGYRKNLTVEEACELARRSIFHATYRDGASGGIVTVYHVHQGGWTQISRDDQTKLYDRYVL

Homo sapiens = species on record: Homo sapiens; assay: To identify inhibition of the IFN signalling (Jak-Stat) pathway via expression of an eGFP reporter gene under the control of an IFN-stimulated response element (ISRE) containing MxA promoter.; format: functional; settings: 30 µM
[6] = target: T4, Tyrosyl-tRNA synthetase, putative (Trypanosoma cruzi (strain CL Brener)) (UniProt Q4DSP6); assay: Trypanosoma cruzi tyrosyl tRNA synthetase (TcYRS) _High Tyrosine SOP; format: functional; settings: 30 µM; also: in the data most compounds retested in dose-response had high values
T4 sequence (whole entry): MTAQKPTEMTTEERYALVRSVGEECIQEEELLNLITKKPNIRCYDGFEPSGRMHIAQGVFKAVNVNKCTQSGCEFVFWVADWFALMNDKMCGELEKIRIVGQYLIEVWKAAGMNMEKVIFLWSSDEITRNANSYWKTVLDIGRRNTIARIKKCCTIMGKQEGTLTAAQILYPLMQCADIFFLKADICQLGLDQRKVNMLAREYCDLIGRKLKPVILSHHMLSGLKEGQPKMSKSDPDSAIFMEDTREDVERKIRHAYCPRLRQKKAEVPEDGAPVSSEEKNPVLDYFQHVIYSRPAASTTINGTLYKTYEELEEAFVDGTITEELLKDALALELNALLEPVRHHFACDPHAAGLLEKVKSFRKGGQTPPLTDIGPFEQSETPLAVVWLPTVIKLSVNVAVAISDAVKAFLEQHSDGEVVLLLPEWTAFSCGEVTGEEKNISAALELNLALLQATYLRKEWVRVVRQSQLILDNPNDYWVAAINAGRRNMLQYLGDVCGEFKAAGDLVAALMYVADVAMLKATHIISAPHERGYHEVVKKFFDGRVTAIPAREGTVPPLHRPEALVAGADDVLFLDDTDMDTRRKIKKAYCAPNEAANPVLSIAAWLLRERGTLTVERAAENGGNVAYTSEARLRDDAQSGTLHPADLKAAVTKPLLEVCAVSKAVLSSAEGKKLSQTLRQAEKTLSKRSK

[7] = target: T4, Tyrosyl-tRNA synthetase, putative (Trypanosoma cruzi (strain CL Brener)); assay: Trypanosoma cruzi tyrosyl tRNA synthetase (TcYRS) SOP; format: functional; settings: 30 µM
[8] = target: Chromo domain-containing protein 1 (Saccharomyces cerevisiae (strain ATCC 204508 / S288c) (Baker's yeast)) (UniProt P32657); assay: ScCHD-1 Enzyme Inhibition Assay; format: functional; settings: 30 µM; also: in the data most compounds retested in dose-response had high values
Chain of Chromo domain-containing protein 1 (Saccharomyces cerevisiae (strain ATCC 204508 / S288c) (Baker's yeast)) (P32657 whole entry, the tested form may be a part): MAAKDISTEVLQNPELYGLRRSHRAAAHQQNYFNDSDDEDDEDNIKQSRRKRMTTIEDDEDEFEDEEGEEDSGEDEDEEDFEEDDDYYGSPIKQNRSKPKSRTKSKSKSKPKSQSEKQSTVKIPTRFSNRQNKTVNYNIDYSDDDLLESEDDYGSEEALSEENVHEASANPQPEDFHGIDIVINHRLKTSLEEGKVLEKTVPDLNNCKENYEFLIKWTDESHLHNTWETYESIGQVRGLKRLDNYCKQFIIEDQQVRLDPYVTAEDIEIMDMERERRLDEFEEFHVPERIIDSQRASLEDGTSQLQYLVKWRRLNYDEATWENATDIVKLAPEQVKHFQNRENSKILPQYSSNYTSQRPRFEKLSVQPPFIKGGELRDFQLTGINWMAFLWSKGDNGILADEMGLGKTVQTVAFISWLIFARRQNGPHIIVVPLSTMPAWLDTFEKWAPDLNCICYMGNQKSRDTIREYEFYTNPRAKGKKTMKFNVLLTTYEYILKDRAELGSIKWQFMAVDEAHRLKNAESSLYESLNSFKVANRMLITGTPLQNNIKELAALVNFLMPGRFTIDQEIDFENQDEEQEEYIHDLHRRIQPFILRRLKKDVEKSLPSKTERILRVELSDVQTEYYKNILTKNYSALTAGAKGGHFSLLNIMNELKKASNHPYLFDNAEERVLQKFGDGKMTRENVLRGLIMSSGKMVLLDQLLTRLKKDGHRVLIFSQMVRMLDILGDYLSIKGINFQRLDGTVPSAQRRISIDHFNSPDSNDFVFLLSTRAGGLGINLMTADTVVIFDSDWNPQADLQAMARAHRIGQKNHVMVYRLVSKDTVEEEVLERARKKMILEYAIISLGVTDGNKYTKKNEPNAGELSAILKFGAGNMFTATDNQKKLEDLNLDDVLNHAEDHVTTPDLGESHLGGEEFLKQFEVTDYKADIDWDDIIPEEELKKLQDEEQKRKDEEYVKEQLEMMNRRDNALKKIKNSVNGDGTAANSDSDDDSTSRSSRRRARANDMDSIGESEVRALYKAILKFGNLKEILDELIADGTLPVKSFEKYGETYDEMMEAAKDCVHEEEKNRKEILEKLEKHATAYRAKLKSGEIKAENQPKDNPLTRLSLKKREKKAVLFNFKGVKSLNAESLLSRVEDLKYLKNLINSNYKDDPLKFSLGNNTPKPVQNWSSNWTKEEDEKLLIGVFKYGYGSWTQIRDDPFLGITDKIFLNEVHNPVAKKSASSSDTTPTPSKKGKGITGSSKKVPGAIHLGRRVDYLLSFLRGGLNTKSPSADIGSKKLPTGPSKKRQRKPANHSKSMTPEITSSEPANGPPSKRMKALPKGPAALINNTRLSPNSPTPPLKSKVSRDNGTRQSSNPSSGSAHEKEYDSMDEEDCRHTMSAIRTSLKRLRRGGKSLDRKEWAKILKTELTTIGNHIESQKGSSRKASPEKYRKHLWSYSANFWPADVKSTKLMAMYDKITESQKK

Chain of Protein translocase subunit SecA (Escherichia coli (strain K12)) (P10408 whole entry): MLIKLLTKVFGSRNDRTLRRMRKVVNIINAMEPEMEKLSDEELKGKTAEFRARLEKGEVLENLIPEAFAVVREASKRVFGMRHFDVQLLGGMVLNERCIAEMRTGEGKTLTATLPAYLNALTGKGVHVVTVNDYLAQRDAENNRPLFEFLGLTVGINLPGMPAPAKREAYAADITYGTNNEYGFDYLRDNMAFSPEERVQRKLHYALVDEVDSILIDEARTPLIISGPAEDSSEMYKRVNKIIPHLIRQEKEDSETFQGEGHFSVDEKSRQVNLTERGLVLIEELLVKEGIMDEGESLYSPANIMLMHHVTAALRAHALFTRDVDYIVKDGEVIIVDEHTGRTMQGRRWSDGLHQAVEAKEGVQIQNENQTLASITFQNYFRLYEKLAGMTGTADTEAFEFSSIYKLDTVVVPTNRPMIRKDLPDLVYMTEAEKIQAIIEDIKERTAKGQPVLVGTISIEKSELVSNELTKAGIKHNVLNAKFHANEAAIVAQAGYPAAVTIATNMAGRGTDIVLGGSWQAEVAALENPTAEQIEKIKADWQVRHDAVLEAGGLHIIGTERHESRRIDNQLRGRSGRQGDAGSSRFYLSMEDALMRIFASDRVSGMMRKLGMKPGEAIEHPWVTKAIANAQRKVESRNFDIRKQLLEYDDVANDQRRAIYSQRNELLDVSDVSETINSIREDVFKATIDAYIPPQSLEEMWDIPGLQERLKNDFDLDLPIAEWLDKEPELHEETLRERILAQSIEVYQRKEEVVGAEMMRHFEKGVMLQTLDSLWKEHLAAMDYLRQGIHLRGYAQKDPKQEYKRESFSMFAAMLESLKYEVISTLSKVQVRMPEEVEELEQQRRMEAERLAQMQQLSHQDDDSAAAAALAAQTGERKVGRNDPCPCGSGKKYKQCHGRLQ

Compound | Percent Effect [1] [%] | Percent Effect [2] [%] | Percent Effect [3] [%] | Percent Effect (Trypanosoma cruzi) [%] | Percent Effect [4] [%] | Percent Effect [5] [%] | Percent Effect (Homo sapiens) [%] | Percent Effect [6] [%] | Percent Effect [7] [%] | Percent Effect [8] [%]
Cn1ccc(C(=O)NCc2cccc(NC(=O)C3CCC3)c2)cc1=O | -3.75 | 26 | 5.5 | 4.48 | -1.84 | 12.3 | 12 | 2.94 | 21.2 | -9.82
CCC1CN(C(=O)c2ccccc2N2CCCC2)CCN1C(C)C (stereo not given) | -7.26 | 5.41 | -0.153 | -4.75 | -5.94 | 5.31 | -3.97 | 3.72 | -7.32 | -5.34
Fc1ccc(-c2nnc(CN3CCn4c(nnc4C4CC4)C3)o2)cc1 | -4.82 | -18.7 | 2.87 | -3.81 | 1.77 | 3.99 | -0.798 | 10 | 15.4 | -6.37
Cn1cc(NC(=O)N2CCC(c3ccccc3)CC2)ccc1=O | -1.84 | 51.3 | 4.28 | 8.92 | 9.43 | 2.3 | 23 | 0.478 | 6.02 | 1.81
CCc1nc(C2CCCN2CCn2cncn2)no1 (stereo not given) | -1.22 | 5.2 | 7.59 | -0.187 | 3.07 | 3.86 | 1.29 | 1.96 | 7.06 | -4.93
O=C(c1cc(C2CC2)[nH]n1)N1CCCC(n2cncn2)C1 (stereo not given) | -2.3 | 7.69 | -12.5 | 4.6 | 1.23 | 8.11 | -13.2 | 2.39 | 10.8 | -2.79
Cn1cc(C(=O)N2CCC(Cc3nccs3)CC2)cn1 | 0.12 | 6.67 | -7.82 | -4.54 | -1.33 | 6.73 | 15 | 4.23 | 0 | -28.5
Cc1cc(C(=O)NCC(C)N2CCc3ccccc32)no1 (stereo not given) | 0.558 | 2.6 | 10.1 | 2.8 | -4.3 | 0.175 | 23.3 | 7.84 | 11.8 | -1.74
COc1ccc(OC)c(Sc2ncccc2C(=O)N(C)CCC#N)c1 | -2.48 | 16.9 | -3.09 | 0.75 | 0 | 15.5 | 32.7 | 4.83 | 10 | -12.2
O=C(C1CCOC1)N1CCc2ncc(CNc3ccccn3)n2CC1 (stereo not given) | -0.228 | 1.3 | 8.26 | -0.682 | -1.62 | 6.8 | 4.98 | 3.68 | 5.13 | -14.8
CC(C(=O)N1CCCC1)N1CCC(c2nccn2Cc2cscn2)CC1 (stereo not given) | -2.34 | 0 | 12.9 | -3.4 | 5.94 | 13 | 3.46 | 6.92 | 12.2 | -3.89
Cc1ccccc1-c1cncc(C2CCN(C(C)C)CC2)n1 | -10.1 | 12 | 6.88 | 3.55 | -1.77 | 8.37 | -7.37 | 7.41 | 17.5 | -27.9
CN(Cc1ccccc1)C(=O)c1nc(S(C)(=O)=O)n2ccccc12 | -7.02 | -92.3 | -5.33 | 9.67 | -1.23 | 1.96 | 5.84 | 1.44 | 13.2 | -7.37
CNc1cc(C2CCCN2C(=O)c2ccc3oc(=O)n(C)c3c2)ccn1 (stereo not given) | -1.24 | 14.7 | 1.42 | -3.94 | -1.33 | 11.3 | -1.54 | 0 | 7.5 | -22.1
O=c1cccnn1CC1CN(Cc2ccsc2)Cc2nccn2C1 (stereo not given) | -8.45 | -40.3 | 11 | -1.66 | 3.64 | 8.91 | -4.15 | 14.2 | 15.4 | 4.94
NC(=O)C1CCC(NC(=O)COc2ccc(Cl)c(Cl)c2)CC1 (stereo not given) | -4.03 | 10.4 | 8.56 | 6.16 | -5.94 | 9.12 | 8.8 | 5.88 | 23.5 | -8.52
Cc1ncc(-c2ccnc(N3CCCCCC3)n2)c(-c2cccnc2)n1 | -0.407 | 10.7 | 0.168 | -8.03 | 3.1 | 8.74 | 21.1 | 1.58 | 12.8 | -11.6
Cc1ccccc1CC(=O)N(C)C1CCCC1 | -3.46 | 13.3 | -5.48 | -4.62 | 3.1 | 16.2 | 17 | 3.68 | 7.69 | -11.3
COc1cccc(CN2CCCC3(CCN(C(=O)c4ccco4)C3)C2)c1 (stereo not given) | -3.23 | 9.09 | 0.7 | 0.563 | 5.02 | 17.8 | 5.54 | 14.5 | 15 | -3.31
CN(Cc1ccccc1)CC(O)Cn1cnc2ccccc2c1=O (stereo not given) | -0.933 | 2.56 | 0.642 | 4.79 | 9.84 | -2.13 | 12.8 | 0.478 | 6.02 | 0.379
O=C(NCC1CCSCC1)N(CCCO)C1CCc2ccccc21 (stereo not given) | -1.28 | 8 | -4.32 | -4.02 | -3.1 | 9.92 | 11 | -0.526 | 0 | -14.3
N#Cc1cccc(N2CC3(CCN(C(=O)c4cccnc4)C3)CC2=O)c1 (stereo not given) | -6.73 | 9.09 | -3.3 | -4.58 | -3.64 | 12.6 | -1.73 | 3.68 | 15.4 | -3.29
